# Structures can show the parent of a compound that is named as a salt.
# Test system: HEK293FT dCK*-only
# Assay: relative growth in counter assay (no AraC = 100%, AraC + DMSO = 0%); higher = more growth rescue independent of IKZF1
# Settings: compound concentration: 5 uM; AraC concentration: 0.3 uM; overnight pretreatment + 4 days AraC
# Procedure, shortened: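 HEK293FT cells carrying only an engineered kinase construct were plated at 300 per well (384-well) and given 5 μM compound 2 h later. Following overnight at 37 °C, a nucleoside suicide substrate (0.3 μM) plus medium was added for 4 days. Hoechst 33342-stained nuclei were imaged and counted on day 5, with 100% assigned to wells without suicide substrate and 0% to substrate plus vehicle on each plate.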
row,SMILES,relative growth in counter assay [%]
1,COc1cc(/C=C2\CCC/C(=C\c3ccc(O)c(OC)c3)C2=O)ccc1O [cyclovalone],-31.6
2,CCC(=O)N1CCN(c2ccc(-n3c(=O)ccc4cnc5ccc(-c6cnc7ccccc7c6)cc5c43)cc2C(F)(F)F)CC1 [Torin 1],-27.5
3,O=[N+]([O-])c1ccc2nc(COCc3nc4ccc([N+](=O)[O-])cc4[nH]3)[nH]c2c1,-3.14
4,Cc1cccc(C)c1NC(=O)CN1CCN(CCCC(c2ccc(F)cc2)c2ccc(F)cc2)CC1 [lidoflazine],35.6
5,O=S(=O)(O)CCSSCCS(=O)(=O)O,-2.36
6,Cc1nc(Nc2ncc(C(=O)Nc3c(C)cccc3Cl)s2)cc(N2CCN(CCO)CC2)n1 [Dasatinib],-29
7,COC(=O)Nc1ccc(-c2nc(N3CCOCC3)c3cnn(C4CCN(C(=O)OC)CC4)c3n2)cc1,-9.33
8,COc1cc(NS(=O)(=O)c2ccc(N)cc2)ncn1,-5.7
9,Clc1ccc(C(Cn2ccnc2)OCc2c(Cl)cccc2Cl)c(Cl)c1 (stereo unspecified) [Isoconazole nitrate (Travogen)],0.7
10,C=C1C(=O)O[C@H]2[C@H]1CC/C(C)=C\CC[C@@]1(C)O[C@@H]21 [Parthenolide ((-)-Parthenolide)],-33.7
11,N=c1ccn2c(n1)O[C@H]1[C@H](O)[C@@H](CO)O[C@H]12 [Cyclocytidine HCl],-34
12,CCCCOc1ccc(-c2cncc(C(=O)NCc3cccnc3N3CCOCC3)c2)cc1Cl,-0.15
13,CC(C)(C)c1ccc(/C=C/C(=O)Nc2ccc3c(c2)OCCO3)cc1,-1.73
14,C1CCC(C(CC2CCCCN2)C2CCCCC2)CC1 (stereo unspecified),-1.13
15,CC[C@H](CO)Nc1nc(Nc2cccc(-c3ccccn3)c2)c2ncn(C(C)C)c2n1,-0.26
16,COc1cc(N2CCN(CCOCCOCCNC(=O)CNc3cccc4c3C(=O)N(C3CCC(=O)NC3=O)C4=O)CC2)ccc1Nc1ncc(Cl)c(Nc2ccccc2S(=O)(=O)C(C)C)n1 (stereo unspecified),-27.8
17,CN(C)C(=O)C(CCN1CCC(O)(c2ccc(Cl)cc2)CC1)(c1ccccc1)c1ccccc1,0.63
18,CSCC[C@H](N)C(=O)O [L-methionine],-0.43
19,CCN(c1ccccc1)c1cc(NC)[n+](C)c(C)n1,3.09

row,SMILES,relative growth in counter assay [%]
1,CCCCCCCC/C=C\CCCCCCCC(=O)NCCO [oleoylethanolamide],0.5
2,Cc1noc(C)c1-c1ccc(-c2cc(C(N)=O)c(NC(N)=O)s2)c(O[C@H]2CCNC2)c1,4.03
3,CC(C)(C)C1=CC=C(CN(C)[C@H](C(N[C@H]([C@](NC(C)(C)C)=O)CC2=CC=C(OCC3=CC=CC=C3)C=C2)=O)CC(C)C)C=C1,1.14
4,O=C(Nc1cc(C(F)(F)F)cc(C(F)(F)F)c1)Nc1c(Br)cc(Br)cc1-c1nnn[nH]1,-2.42
5,c1ccc(C2(c3ccccc3)CC2=C2NCCN2)cc1 [cibenzoline],0.23
6,Nc1ccc(S(=O)(=O)Nc2ncccn2)cc1,-9.24
7,COc1cc(NS(=O)(=O)c2ccc(N)cc2)nc(OC)n1,-0.83
8,CCNC(=O)Nc1ccc(-c2nc3c(c(N4CCOC[C@@H]4C)n2)CCN(C2COC2)C3)cc1,-31.5
9,O=C(OC)C1=C(C)NC(C)=C([N+]([O-])=O)[C@H]1[C@]2=CC=CC=C2C(F)(F)F,0.45
10,CO[C@H]1O[C@@H]2O[C@@]3(C)CC[C@H]4[C@H](C)CC[C@@H]([C@H]1C)[C@@]24OO3 [Artemether],-7.46
11,CN(C)CC/C=C1\c2ccccc2CSc2ccccc21 [dosulepin],-9.29
12,COCCN(C(=O)c1cc(OC)c(OC)c(OC)c1)c1nc(-c2ccccc2)cs1 [eact],-0.03
13,CN(C)CCCN1c2ccccc2Sc2ccc(Cl)cc21,-0.83
14,COc1ncnc(NS(=O)(=O)c2ccc(N)cc2)c1OC,-8.08
15,COC(=O)Nc1nc2ccc(S(=O)c3ccccc3)cc2[nH]1 (stereo unspecified),-12.6
16,CN(C)c1ccc2c(c1)Sc1cc(N(C)C)ccc1N2.CS(=O)(=O)O [Leucomethylene blue (Mesylate)],-19.7
17,O=C1CN(/N=C/c2ccc(-c3ccc([N+](=O)[O-])cc3)o2)C(=O)N1 [dantrolene],-3.99
18,CC(CNC1CCCCC1)OC(=O)c1ccccc1 (stereo unspecified) [hexylcaine],0.35
19,CCCCCCC[N+](CC)(CC)CCCCc1ccc(Cl)cc1 [clofilium],-3.59

# Test system: HEK293FT dCK*-IKZF1
# Assay: relative growth recovery (pomalidomide 10 uM = 100%, DMSO = 0%); higher = more growth rescue (IKZF1 fusion degradation)
# Settings: compound concentration: 5 uM; AraC concentration: 0.3 uM; overnight pretreatment + 4 days AraC
# Procedure, shortened: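 Means of duplicates from different days are given for growth recovery, normalised per plate against a reference degrader and vehicle. The reference degrader set the 100% level and vehicle the 0% level. HEK293FT cells stably expressing a deoxycytidine kinase–IKZF1 fusion (300/well, 384-well) received 5 μM compound 2 h after seeding and, after overnight at 37 °C, 0.3 μM of a nucleoside suicide substrate plus medium for 4 days. Nuclei stained with Hoechst 33342 were then counted by whole-well imaging on day 5.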
row,SMILES,relative growth recovery [%]
1,COc1cc(/C=C2\CCC/C(=C\c3ccc(O)c(OC)c3)C2=O)ccc1O [cyclovalone],2.27
2,CCC(=O)N1CCN(c2ccc(-n3c(=O)ccc4cnc5ccc(-c6cnc7ccccc7c6)cc5c43)cc2C(F)(F)F)CC1 [Torin 1],-10.5
3,O=[N+]([O-])c1ccc2nc(COCc3nc4ccc([N+](=O)[O-])cc4[nH]3)[nH]c2c1,4.2
4,Cc1cccc(C)c1NC(=O)CN1CCN(CCCC(c2ccc(F)cc2)c2ccc(F)cc2)CC1 [lidoflazine],36.1
5,O=S(=O)(O)CCSSCCS(=O)(=O)O,0.365
6,Cc1nc(Nc2ncc(C(=O)Nc3c(C)cccc3Cl)s2)cc(N2CCN(CCO)CC2)n1 [Dasatinib],-7.9
7,COC(=O)Nc1ccc(-c2nc(N3CCOCC3)c3cnn(C4CCN(C(=O)OC)CC4)c3n2)cc1,-2.33
8,COc1cc(NS(=O)(=O)c2ccc(N)cc2)ncn1,-0.825
9,Clc1ccc(C(Cn2ccnc2)OCc2c(Cl)cccc2Cl)c(Cl)c1 (stereo unspecified) [Isoconazole nitrate (Travogen)],-3.42
10,C=C1C(=O)O[C@H]2[C@H]1CC/C(C)=C\CC[C@@]1(C)O[C@@H]21 [Parthenolide ((-)-Parthenolide)],-11.6
11,N=c1ccn2c(n1)O[C@H]1[C@H](O)[C@@H](CO)O[C@H]12 [Cyclocytidine HCl],-12.9
12,CCCCOc1ccc(-c2cncc(C(=O)NCc3cccnc3N3CCOCC3)c2)cc1Cl,4.37
13,CC(C)(C)c1ccc(/C=C/C(=O)Nc2ccc3c(c2)OCCO3)cc1,0.45
14,C1CCC(C(CC2CCCCN2)C2CCCCC2)CC1 (stereo unspecified),-2.33
15,CC[C@H](CO)Nc1nc(Nc2cccc(-c3ccccn3)c2)c2ncn(C(C)C)c2n1,-2.95
16,COc1cc(N2CCN(CCOCCOCCNC(=O)CNc3cccc4c3C(=O)N(C3CCC(=O)NC3=O)C4=O)CC2)ccc1Nc1ncc(Cl)c(Nc2ccccc2S(=O)(=O)C(C)C)n1 (stereo unspecified),-4.32
17,CN(C)C(=O)C(CCN1CCC(O)(c2ccc(Cl)cc2)CC1)(c1ccccc1)c1ccccc1,-0.755
18,CSCC[C@H](N)C(=O)O [L-methionine],1.19
19,CCN(c1ccccc1)c1cc(NC)[n+](C)c(C)n1,-0.645

row,SMILES,relative growth recovery [%]
1,CCCCCCCC/C=C\CCCCCCCC(=O)NCCO [oleoylethanolamide],1.78
2,Cc1noc(C)c1-c1ccc(-c2cc(C(N)=O)c(NC(N)=O)s2)c(O[C@H]2CCNC2)c1,3.93
3,CC(C)(C)C1=CC=C(CN(C)[C@H](C(N[C@H]([C@](NC(C)(C)C)=O)CC2=CC=C(OCC3=CC=CC=C3)C=C2)=O)CC(C)C)C=C1,-2.38
4,O=C(Nc1cc(C(F)(F)F)cc(C(F)(F)F)c1)Nc1c(Br)cc(Br)cc1-c1nnn[nH]1,-4.01
5,c1ccc(C2(c3ccccc3)CC2=C2NCCN2)cc1 [cibenzoline],-0.4
6,Nc1ccc(S(=O)(=O)Nc2ncccn2)cc1,2.56
7,COc1cc(NS(=O)(=O)c2ccc(N)cc2)nc(OC)n1,-4.54
8,CCNC(=O)Nc1ccc(-c2nc3c(c(N4CCOC[C@@H]4C)n2)CCN(C2COC2)C3)cc1,-12.3
9,O=C(OC)C1=C(C)NC(C)=C([N+]([O-])=O)[C@H]1[C@]2=CC=CC=C2C(F)(F)F,-0.325
10,CO[C@H]1O[C@@H]2O[C@@]3(C)CC[C@H]4[C@H](C)CC[C@@H]([C@H]1C)[C@@]24OO3 [Artemether],-4.6
11,CN(C)CC/C=C1\c2ccccc2CSc2ccccc21 [dosulepin],-1.36
12,COCCN(C(=O)c1cc(OC)c(OC)c(OC)c1)c1nc(-c2ccccc2)cs1 [eact],-1.76
13,CN(C)CCCN1c2ccccc2Sc2ccc(Cl)cc21,-1.89
14,COc1ncnc(NS(=O)(=O)c2ccc(N)cc2)c1OC,0.355
15,COC(=O)Nc1nc2ccc(S(=O)c3ccccc3)cc2[nH]1 (stereo unspecified),-3.6
16,CN(C)c1ccc2c(c1)Sc1cc(N(C)C)ccc1N2.CS(=O)(=O)O [Leucomethylene blue (Mesylate)],-10.3
17,O=C1CN(/N=C/c2ccc(-c3ccc([N+](=O)[O-])cc3)o2)C(=O)N1 [dantrolene],4.57
18,CC(CNC1CCCCC1)OC(=O)c1ccccc1 (stereo unspecified) [hexylcaine],-0.215
19,CCCCCCC[N+](CC)(CC)CCCCc1ccc(Cl)cc1 [clofilium],-1.53
